Measurements from the supplement of paper PMC11732987, “Enantioselective OTUD7B fragment discovery through chemoproteomics screening and high-throughput optimisation” (Communications Chemistry, 2025).

Columns and labels:
Assay in all cases: log2 ratio of Biotin-Ahx-Ub-VS probe labelling (fragment/DMSO); higher = less target engagement (more negative = stronger competition), active = hit call of the paper (q ≤ 0.05, log2 ratio ≤ -1)
Details in all cases: compound concentration: 200 uM; treatment time: 3 h
USP16 = USP16 (UniProt Q9Y5T5)
Summary of the method: (§1)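 HEK293T lysate, 495 µg per sample in Tris/CHAPS/IGEPAL buffer with protease inhibitors, was treated in triplicate with fragment at 200 µM or vehicle for 3 h and then with Biotin-Ahx-Ub-VS at 0.5 µM final for 1 h. Labelled DUBs were NeutrAvidin-enriched, digested with LysC and trypsin, and run by diaPASEF LC-MS/MS. Spectronaut label-free quantities were global-median-normalised, and values are average log2 fragment/vehicle ratios by unpaired t-test on proteins with ≥2 unique peptides.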

USP19 = target: T1, USP19 (UniProt O94966)
T1 sequence (whole entry): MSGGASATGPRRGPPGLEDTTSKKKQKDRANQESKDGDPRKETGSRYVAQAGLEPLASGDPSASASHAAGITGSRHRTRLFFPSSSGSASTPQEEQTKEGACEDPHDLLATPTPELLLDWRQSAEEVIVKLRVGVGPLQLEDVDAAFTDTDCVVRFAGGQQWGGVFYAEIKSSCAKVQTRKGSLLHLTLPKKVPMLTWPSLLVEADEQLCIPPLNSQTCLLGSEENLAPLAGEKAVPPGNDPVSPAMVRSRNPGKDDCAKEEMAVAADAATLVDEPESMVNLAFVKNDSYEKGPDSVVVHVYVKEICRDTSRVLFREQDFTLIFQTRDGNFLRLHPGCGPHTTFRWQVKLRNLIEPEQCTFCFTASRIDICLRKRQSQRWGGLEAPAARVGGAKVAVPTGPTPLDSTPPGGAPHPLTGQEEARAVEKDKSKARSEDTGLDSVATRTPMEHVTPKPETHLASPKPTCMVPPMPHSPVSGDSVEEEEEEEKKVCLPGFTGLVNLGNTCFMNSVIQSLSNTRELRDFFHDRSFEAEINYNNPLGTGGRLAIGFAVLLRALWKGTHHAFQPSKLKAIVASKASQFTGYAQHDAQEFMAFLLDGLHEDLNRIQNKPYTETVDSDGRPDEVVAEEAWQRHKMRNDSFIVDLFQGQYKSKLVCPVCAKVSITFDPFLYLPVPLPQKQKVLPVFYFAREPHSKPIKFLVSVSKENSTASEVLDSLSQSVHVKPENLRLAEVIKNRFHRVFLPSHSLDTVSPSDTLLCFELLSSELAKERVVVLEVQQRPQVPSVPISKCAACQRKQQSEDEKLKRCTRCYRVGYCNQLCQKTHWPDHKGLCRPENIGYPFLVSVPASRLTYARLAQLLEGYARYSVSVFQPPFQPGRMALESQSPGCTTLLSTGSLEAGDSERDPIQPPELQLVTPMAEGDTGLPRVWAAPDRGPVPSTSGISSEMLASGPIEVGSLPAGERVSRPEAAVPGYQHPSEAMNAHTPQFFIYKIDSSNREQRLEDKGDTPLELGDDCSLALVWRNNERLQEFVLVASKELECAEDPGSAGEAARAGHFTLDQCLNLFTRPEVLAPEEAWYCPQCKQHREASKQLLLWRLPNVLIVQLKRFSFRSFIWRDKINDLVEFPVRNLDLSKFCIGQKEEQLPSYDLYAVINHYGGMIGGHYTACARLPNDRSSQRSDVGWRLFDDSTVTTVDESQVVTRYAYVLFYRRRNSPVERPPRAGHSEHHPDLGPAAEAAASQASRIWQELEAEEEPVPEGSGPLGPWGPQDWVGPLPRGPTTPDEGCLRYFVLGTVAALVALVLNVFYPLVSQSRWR
Summary of the method: as §1

USP24 = USP24 (UniProt Q9UPU5)
Summary of the method: as §1

USP25 = target: T2, USP25 (UniProt Q9UHP3)
T2 sequence (whole entry): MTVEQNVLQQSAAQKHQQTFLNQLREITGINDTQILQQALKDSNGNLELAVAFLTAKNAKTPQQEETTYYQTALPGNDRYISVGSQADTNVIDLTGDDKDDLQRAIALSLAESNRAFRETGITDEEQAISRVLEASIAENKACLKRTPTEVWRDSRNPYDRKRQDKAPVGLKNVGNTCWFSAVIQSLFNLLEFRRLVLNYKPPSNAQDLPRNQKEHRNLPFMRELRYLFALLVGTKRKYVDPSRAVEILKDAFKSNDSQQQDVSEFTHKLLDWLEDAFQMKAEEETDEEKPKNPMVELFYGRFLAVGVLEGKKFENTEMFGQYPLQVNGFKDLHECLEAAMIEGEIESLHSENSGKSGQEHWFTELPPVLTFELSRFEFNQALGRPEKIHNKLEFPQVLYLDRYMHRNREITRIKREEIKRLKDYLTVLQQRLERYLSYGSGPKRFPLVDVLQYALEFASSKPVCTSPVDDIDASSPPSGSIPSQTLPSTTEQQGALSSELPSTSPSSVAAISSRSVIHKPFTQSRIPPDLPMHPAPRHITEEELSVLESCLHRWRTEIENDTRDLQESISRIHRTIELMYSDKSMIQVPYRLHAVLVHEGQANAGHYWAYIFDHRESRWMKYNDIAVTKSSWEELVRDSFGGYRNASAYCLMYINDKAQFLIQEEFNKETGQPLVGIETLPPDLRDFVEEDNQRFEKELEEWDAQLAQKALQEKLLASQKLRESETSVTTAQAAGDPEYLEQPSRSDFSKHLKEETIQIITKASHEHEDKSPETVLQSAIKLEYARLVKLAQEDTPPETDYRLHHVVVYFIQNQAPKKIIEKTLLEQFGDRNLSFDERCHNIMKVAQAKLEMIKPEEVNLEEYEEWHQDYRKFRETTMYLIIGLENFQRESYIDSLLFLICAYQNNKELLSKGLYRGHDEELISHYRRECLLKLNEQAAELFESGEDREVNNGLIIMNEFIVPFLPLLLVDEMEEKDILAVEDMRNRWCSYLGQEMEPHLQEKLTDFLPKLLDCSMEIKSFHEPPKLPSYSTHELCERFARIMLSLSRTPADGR
Summary of the method: as §1

USP28 = target: T3, USP28 (UniProt Q96RU2)
T3 sequence (whole entry): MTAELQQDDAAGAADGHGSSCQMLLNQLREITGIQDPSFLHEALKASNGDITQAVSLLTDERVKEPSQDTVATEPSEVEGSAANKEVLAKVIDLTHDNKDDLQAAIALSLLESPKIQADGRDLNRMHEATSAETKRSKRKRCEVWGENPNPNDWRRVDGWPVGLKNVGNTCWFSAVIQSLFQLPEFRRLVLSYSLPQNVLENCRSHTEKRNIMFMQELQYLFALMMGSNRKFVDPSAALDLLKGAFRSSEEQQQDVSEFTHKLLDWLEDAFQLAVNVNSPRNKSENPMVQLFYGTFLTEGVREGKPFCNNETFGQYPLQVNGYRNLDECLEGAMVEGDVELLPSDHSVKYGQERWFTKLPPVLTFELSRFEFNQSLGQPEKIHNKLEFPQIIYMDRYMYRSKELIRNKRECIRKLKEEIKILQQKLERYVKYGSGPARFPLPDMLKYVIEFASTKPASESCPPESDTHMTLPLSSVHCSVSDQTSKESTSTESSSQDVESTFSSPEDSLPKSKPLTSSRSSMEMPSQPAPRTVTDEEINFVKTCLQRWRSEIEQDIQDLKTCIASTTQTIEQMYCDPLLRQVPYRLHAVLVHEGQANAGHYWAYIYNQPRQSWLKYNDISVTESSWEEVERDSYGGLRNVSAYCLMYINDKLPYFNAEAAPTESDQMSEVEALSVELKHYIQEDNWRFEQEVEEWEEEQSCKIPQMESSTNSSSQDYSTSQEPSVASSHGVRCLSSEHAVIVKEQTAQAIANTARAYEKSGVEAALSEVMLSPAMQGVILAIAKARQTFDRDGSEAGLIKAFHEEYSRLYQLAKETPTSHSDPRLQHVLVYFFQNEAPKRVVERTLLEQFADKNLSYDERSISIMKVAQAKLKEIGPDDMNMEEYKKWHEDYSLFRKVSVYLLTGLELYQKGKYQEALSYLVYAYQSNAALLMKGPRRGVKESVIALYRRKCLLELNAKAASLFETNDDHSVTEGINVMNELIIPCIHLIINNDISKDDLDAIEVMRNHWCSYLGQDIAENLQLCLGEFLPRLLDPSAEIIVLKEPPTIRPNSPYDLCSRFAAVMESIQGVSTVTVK
Summary of the method: as §1

Measured: log2 ratio of Biotin-Ahx-Ub-VS probe labelling

USP16, sequence (Q9Y5T5 whole entry, looked up, the tested form may be a part): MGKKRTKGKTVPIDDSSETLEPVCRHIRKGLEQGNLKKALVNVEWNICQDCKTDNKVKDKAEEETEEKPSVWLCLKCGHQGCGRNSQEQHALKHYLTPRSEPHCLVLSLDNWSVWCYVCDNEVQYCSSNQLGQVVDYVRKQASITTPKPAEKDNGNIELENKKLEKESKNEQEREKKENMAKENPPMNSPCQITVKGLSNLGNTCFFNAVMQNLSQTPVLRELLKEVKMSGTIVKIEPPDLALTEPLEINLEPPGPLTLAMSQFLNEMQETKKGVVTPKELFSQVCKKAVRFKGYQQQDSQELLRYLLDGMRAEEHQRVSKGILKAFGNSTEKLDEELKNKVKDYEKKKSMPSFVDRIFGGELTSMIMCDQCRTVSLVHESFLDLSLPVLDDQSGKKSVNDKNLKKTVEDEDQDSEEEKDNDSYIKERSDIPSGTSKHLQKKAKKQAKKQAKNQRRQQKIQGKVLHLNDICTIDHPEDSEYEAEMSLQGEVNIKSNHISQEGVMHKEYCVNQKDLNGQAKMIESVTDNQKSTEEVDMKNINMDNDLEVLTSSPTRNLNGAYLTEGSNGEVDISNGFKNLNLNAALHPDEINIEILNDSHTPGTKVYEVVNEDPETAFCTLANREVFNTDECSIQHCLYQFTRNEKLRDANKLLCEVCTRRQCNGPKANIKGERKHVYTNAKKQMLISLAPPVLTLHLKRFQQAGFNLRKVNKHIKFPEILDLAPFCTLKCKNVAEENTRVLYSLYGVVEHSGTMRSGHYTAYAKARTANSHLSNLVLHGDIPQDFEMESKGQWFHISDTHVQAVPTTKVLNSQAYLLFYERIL
USP24, sequence (Q9UPU5 whole entry): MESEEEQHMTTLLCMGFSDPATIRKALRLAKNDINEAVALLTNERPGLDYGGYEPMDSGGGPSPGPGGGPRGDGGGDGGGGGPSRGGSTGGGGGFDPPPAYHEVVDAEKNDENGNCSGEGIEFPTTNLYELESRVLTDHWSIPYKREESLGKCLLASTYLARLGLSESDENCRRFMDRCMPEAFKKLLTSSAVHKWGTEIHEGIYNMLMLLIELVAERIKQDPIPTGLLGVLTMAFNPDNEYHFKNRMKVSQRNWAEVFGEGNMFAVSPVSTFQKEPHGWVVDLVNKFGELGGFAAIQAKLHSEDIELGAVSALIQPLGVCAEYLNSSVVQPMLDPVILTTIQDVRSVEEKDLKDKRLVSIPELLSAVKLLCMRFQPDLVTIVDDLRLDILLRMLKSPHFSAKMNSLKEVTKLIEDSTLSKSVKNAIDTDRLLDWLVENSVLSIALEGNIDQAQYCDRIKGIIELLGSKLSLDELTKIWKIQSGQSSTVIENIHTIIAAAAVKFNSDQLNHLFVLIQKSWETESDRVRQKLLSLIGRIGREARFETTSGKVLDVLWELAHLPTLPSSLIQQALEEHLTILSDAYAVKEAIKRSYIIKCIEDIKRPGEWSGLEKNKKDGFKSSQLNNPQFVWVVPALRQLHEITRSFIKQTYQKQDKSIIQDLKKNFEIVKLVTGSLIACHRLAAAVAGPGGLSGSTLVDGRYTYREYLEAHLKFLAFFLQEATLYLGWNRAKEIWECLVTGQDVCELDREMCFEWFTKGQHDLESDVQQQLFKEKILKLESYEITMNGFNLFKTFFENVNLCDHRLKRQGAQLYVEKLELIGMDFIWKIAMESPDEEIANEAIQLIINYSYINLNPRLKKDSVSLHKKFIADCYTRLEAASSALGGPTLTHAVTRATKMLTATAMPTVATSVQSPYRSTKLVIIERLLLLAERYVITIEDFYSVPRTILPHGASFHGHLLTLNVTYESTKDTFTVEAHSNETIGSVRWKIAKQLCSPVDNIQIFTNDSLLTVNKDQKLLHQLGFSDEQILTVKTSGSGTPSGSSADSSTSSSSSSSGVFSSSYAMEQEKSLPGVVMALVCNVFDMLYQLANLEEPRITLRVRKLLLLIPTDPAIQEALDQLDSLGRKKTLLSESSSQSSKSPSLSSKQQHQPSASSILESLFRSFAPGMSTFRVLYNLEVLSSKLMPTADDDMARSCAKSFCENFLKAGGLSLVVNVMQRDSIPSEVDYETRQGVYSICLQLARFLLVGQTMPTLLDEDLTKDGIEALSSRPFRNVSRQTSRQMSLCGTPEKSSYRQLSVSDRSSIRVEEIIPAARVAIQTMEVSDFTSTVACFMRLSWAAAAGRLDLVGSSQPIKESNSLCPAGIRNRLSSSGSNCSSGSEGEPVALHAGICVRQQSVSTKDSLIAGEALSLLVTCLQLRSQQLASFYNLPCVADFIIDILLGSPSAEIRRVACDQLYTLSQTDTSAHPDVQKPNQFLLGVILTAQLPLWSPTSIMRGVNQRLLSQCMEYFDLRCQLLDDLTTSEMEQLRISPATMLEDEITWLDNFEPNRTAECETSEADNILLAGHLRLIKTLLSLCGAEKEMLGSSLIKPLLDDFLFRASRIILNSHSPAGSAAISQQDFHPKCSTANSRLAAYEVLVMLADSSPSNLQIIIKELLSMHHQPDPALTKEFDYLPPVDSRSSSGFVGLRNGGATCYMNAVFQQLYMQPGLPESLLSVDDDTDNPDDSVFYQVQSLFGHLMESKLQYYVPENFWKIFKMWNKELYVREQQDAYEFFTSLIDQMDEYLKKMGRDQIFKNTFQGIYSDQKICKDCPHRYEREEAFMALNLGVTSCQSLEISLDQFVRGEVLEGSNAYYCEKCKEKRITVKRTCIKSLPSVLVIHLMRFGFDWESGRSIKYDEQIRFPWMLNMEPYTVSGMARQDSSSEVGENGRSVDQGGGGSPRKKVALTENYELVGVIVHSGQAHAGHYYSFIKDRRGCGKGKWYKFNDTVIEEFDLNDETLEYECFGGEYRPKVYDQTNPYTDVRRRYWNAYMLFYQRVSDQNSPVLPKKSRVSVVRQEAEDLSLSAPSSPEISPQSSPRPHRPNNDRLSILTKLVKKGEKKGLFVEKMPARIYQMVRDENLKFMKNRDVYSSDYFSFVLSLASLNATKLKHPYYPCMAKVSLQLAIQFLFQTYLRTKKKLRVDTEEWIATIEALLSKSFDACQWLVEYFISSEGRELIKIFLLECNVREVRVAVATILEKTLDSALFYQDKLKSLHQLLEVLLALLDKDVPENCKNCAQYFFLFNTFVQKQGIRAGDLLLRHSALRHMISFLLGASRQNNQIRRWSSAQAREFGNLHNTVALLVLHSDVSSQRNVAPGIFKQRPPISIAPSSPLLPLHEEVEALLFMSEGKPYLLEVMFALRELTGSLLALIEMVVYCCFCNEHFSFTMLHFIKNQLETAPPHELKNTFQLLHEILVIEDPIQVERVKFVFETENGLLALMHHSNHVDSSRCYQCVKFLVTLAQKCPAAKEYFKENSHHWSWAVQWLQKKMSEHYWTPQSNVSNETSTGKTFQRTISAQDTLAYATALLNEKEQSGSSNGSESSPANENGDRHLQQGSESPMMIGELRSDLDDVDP

CS(=O)(=O)c1ccc(CNC(=O)CCl)cc1
inactive: USP16 -0.251 | USP19 -0.123 | USP24 -0.159 | USP25 -0.385 | USP28 -0.583
